Source: PubChem BioAssay AID743395 (Broad Institute, 2014)
Out of some 1,200 compounds screened, about 480 (40%) were called active. How the calls were made is not given here. So high a share suggests a set chosen from earlier hits. A selection follows. Results with a measured potency or affinity are listed apart.

test: HepG2 cell cytotoxicity, dose response, cytotoxicity control, CellTiter-Glo luminescence, cherry-pick, set 2 (AID 743395); settings: HepG2 viability, CellTiter-Glo ATP luminescence, 72 h; series mostly up to 26 µM

Row | SMILES | outcome
1 | CN1C(=O)c2cccc3c(N)ccc(c23)C1=O | inactive
2 | CC1Cc2nc(SCC(=O)N3CCOCC3)n(-c3ccccc3)c(=O)c2S1 (stereo unspecified) | inactive
3 | COc1cc(/C=C(\CC(=O)O)c2nc3ccccc3s2)ccc1OCC(=O)Nc1ccccc1F | inactive
4 | CC(=O)Nc1ccc(-c2csc(NC(=O)CN3C(=O)NC4(CCCC4)C3=O)n2)cc1 | inactive
5 | CC(C)(C)c1ccccc1NC(=O)CN1C(=O)NC2(CCCCCC2)C1=O | inactive
6 | O=C(NC1CCN(Cc2ccccc2)CC1)c1cc(S(=O)(=O)N2CCOCC2)ccc1Cl | inactive
7 | Cn1c(CC(=O)NN)c(Sc2ccccc2)c2ccccc21 | inactive
8 | CCCOc1cc(N(CC)CC)ccc1/C=C(/C#N)c1nc2ccc(C)cc2[nH]1 | inactive
9 | COc1cc(/C=C(\C#N)C(=O)c2c[nH]c3ccccc23)cc(OC)c1O | inactive
10 | O=C(Nc1ccn(CCCNC2CCN(Cc3ccccc3)CC2)c(=O)n1)OCc1ccccc1 | inactive
11 | Clc1ccc(N(CC2CO2)CC2CO2)cc1 (stereo unspecified) | inactive
12 | CC1=C(C(=O)N(C)C)CC(CC(=O)NCc2cccc3ccccc23)C(=O)N1CCCN1CCCC1=O (stereo unspecified) | inactive
13 | Cc1cccc(NC(=O)CN2CCN(C(=O)CN3C(=O)NC4(CC(C)CC(C)(C)C4)C3=O)CC2)c1C (stereo unspecified) | inactive
14 | COc1ccc2c(c1)C(O)C(CO)C(C(=O)O)C2 (stereo unspecified) | inactive
15 | COc1ccc(S(=O)(=O)N2CC[C@@H]3[C@@H](CO)N(C)c4ccc(-c5ccc(F)cc5)cc4[C@@H]32)cc1 | inactive
16 | CCOc1ccc2c(c1)C(C)=CC(C)(C)N2S(=O)(=O)c1ccc(F)cc1 | inactive
17 | O=C(Cc1ccccn1)NCC[C@H]1CC[C@H](NC(=O)Nc2ccc(C(F)(F)F)cc2)[C@H](CO)O1 | inactive
18 | Fc1ccc2nc(C3CCN(Cc4nc(CC5CC5)no4)CC3)[nH]c2c1 | inactive
19 | N#C/C(=C(/O)c1ccc(Br)s1)c1nc2ccccc2[nH]1 | inactive
20 | Cc1cc2oc(C(=O)NCCc3ccc(S(N)(=O)=O)cc3)c(C)c2cc1C | inactive
21 | CCOC(=O)N1CCN(S(=O)(=O)c2ccc3c(c2)C(C)C(=O)N3)CC1 (stereo unspecified) | inactive
22 | COc1ccccc1C1CC(=O)Nc2cc3c(cc21)OCCO3 (stereo unspecified) | inactive
23 | CCOc1ccccc1NC(=O)CC1SC(=N)N(c2ccccc2)C1=O (stereo unspecified) | inactive
24 | O=S1(=O)c2ccc(Br)cc2N2CCC[C@H]2CN1Cc1ccccc1 | inactive

Row | SMILES | outcome
25 | O=C(CC1Sc2ccccc2NC1=O)NNc1cccc(Cl)c1Cl (stereo unspecified) | inactive
26 | CC(=O)OC1CCC2(C)C(=CCC3C2CCC2(C)C3CC3ON=C(C)C32)C1 (stereo unspecified) | inactive
27 | Cc1ccc(S(=O)(=O)N2C[C@H]3[C@H]4C(=O)N(C)C(=O)[C@H]4CC(=O)[C@H]3[C@@H]2c2ccccc2F)cc1 | inactive
28 | CCCNC(=O)N1C[C@@H]2[C@H](c3ccccc31)[C@H](CO)N2Cc1ccc(OC)cc1 | inactive
29 | NS(=O)(=O)c1cc(Cl)c(Cl)c(S(N)(=O)=O)c1 | inactive
30 | COc1ccc(CC(=O)NC(c2ccccc2)c2ccc(C)cc2)c(OC)c1 (stereo unspecified) | inactive
31 | CC(C)NC(=O)NC(=O)COC(=O)c1ccc(S(=O)(=O)Nc2ccccc2)cc1 | inactive
32 | Cc1cc(-c2ccccc2)nc(N(C)NC(=O)C2CC2)c1S(C)(=O)=O | inactive
33 | O=C(COC(=O)c1cc([N+](=O)[O-])ccc1N1CCOCC1)Nc1c(Cl)cccc1Cl | inactive
34 | CCc1cccc(NC(=O)COC(=O)c2cc([N+](=O)[O-])ccc2N2CCOCC2)c1 | inactive
35 | COc1ccc(C(=O)c2cc([N+](=O)[O-])ccc2N2CCN(C)CC2)cc1 | inactive
36 | C[C@@H]1CN([C@H](C)CO)S(=O)(=O)c2ccc(/C=C/c3ccccc3)cc2O[C@H]1CN(C)C(=O)NC1CCCCC1 | inactive
37 | COc1cccc(/C=N/NC(=O)C(=O)N/N=C/c2cccc(OC)c2O)c1O | inactive
38 | C#CCN(C)CCCOc1ccc(Cl)cc1Cl | inactive
39 | CC(C)Nc1nc(Nc2ccc(C#N)cc2)c2sccc2n1 | inactive
40 | CCCCNc1cc(C(=O)O)cc(S(N)(=O)=O)c1Oc1ccccc1 | inactive
41 | CC[N+]1(CC)CC2=Cc3ccccc3CC2C1 (stereo unspecified) | inactive
42 | Cc1ccc2c(CN3CCN(S(=O)(=O)c4ccc(Cl)cc4)CC3)cc(=O)oc2c1C | inactive
43 | C#Cc1ccc(NC(=O)C2(C)CCN2C(=O)c2cc(C)n(C)n2)cc1 (stereo unspecified) | inactive
44 | CCN1C(=O)c2cccc3c(N)ccc(c23)C1=O | inactive
45 | Cn1c(NCc2ccccc2F)nc2cc(-c3ccsc3)sc2c1=O | inactive
46 | Cc1cc2oc(=O)cc(-c3ccccc3)c2c(C)c1-c1ccc(O)cc1 | inactive
47 | Nc1ccc(-c2c3ccc(=O)cc-3oc3cc(O)ccc23)cc1C(=O)O | inactive
48 | COC(=O)CNc1cc(S(=O)(=O)N2CCCCC2)ccc1Oc1ccc(C(=O)OC)cc1 | inactive

Row | SMILES | outcome
49 | COc1ccccc1CNC(=O)Cn1cnnn1 | inactive
50 | COc1ccc(NC(=O)C(CC(=O)O)Cc2ccc(Cl)cc2)cc1 (stereo unspecified) | inactive
51 | Cc1ccc(OCC(=O)Nc2ccc3c(c2)ncn3C)cc1 | inactive
52 | C#Cc1ccc(C(=O)Nc2ccc(N3CCC(C)CC3)c(C(N)=O)c2)cc1 | inactive
53 | COc1ccccc1/C=C/C=N/NC(=O)CCn1cnc2ccccc21 | inactive
54 | C[C@H]1CN([C@@H](C)CO)S(=O)(=O)c2ccc(C#Cc3ccccc3F)cc2O[C@H]1CN(C)C(=O)c1ccc2c(c1)OCO2 | inactive
55 | COc1ccc(/C=N/NC(=O)c2cccnc2)cc1CSc1ccccn1 | inactive
56 | COc1cc(/C=N/NC(=O)c2cc(-c3c(C)nn(-c4ccccc4)c3C)n[nH]2)ccc1O | inactive
57 | CC#CCOCC1CNC(=O)O1 (stereo unspecified) | inactive
58 | CCCN1[C@H](C(=O)N2CCOCC2)[C@@H](CO)[C@@H]2Cn3c(ccc(/C=C/c4ccccc4)c3=O)[C@@H]21 | inactive
59 | O=C(COC(=O)C1CCC1)Nc1cc(S(=O)(=O)N2CCOCC2)ccc1Cl | inactive
60 | CCOc1ccc(S(=O)(=O)N2CCOCC2)cc1NC(=O)CSCC(=O)Nc1ccc(OC)cc1 | inactive
61 | COC(=O)[C@H](CCSC)NC(=O)Cn1cc(C)c(=O)[nH]c1=O | inactive
62 | COCOc1cccc(CN2CCC2(C)C(=O)Nc2ccc(C)c(O)c2)c1 (stereo unspecified) | inactive
63 | CCN(C(=O)CSc1nnc(C)n1-c1ccc(C)cc1)c1c(N)n(Cc2ccccc2)c(=O)[nH]c1=O | inactive
64 | COc1ccc(S(=O)(=O)Nc2ccc3c(c2)C(=O)N([C@@H](C)CO)C[C@H](C)[C@H](CN(C)Cc2ccc(Cl)c(Cl)c2)OCCCC[C@@H](C)O3)cc1 | inactive
65 | COc1ccc(NC(=O)N(C)C[C@H]2Oc3c(cccc3N(C)C)C(=O)N([C@H](C)CO)C[C@H]2C)cc1 | inactive
66 | Cc1ccc(S(=O)(=O)Nc2ccc3c(c2)C(=O)N([C@@H](C)CO)C[C@H](C)[C@H](CN(C)S(=O)(=O)c2ccc(Cl)cc2)OCCCC[C@@H](C)O3)cc1 | inactive
67 | Cc1ccc(N2CC(C(=O)N(C)CC(=O)Nc3ccc(Cl)c(C(F)(F)F)c3)CC2=O)cc1 (stereo unspecified) | inactive
68 | Cn1nc(C(=O)NNC(=O)CCOc2ccc(C(C)(C)C)cc2)c2ccccc2c1=O | inactive
69 | COc1ccc(OCC(=O)NNC(=O)CCc2ccccc2)cc1 | inactive
70 | O=c1cc(-c2ccccc2)[nH]c2ccc(F)cc12 | inactive
71 | O=C(Nc1ccc(F)cc1)Nc1ccc(N2CCOCC2)c2nonc12 | inactive
72 | COC(=O)c1ccc(C(=O)NC2CCCc3c2cnn3-c2ccc(C)c(C)c2)cc1 (stereo unspecified) | inactive

Row | SMILES | outcome
73 | O=C(N/N=C/c1ccccc1OC(F)F)c1cc(-c2ccncc2)nc2ccccc12 | inactive
74 | O=C(CN1CCN(S(=O)(=O)c2ccc(F)c(Cl)c2)CC1)N1CCc2ccccc2C1 | inactive
75 | Cc1ccc(C)c(NC(=O)CSc2nc3c(c(=O)n2C)SC(C)C3)c1 (stereo unspecified) | inactive
76 | COC(=O)c1c(-c2ccc(C)cc2)csc1NC(=O)c1c(-c2ccccc2)noc1C | inactive
77 | Cc1ccc(NC(=O)c2c(C)noc2C)cc1S(=O)(=O)N1CCOCC1 | inactive
78 | O=C(CSc1nc2ccccc2n1-c1ccccc1)Nc1ncc(Cl)cc1Cl | inactive
79 | O=C(COc1ccc(F)cc1Cl)Nc1cccc(S(=O)(=O)N2CCCCCC2)c1 | inactive
80 | O=S1(=O)CCN(C(CO)c2ccccc2)CC1 (stereo unspecified) | inactive
81 | COc1ccc(/C=C2\SC(=O)N(CCNC(=O)C3=COCCO3)C2=O)cc1 | inactive
82 | CC1(c2ccc3ccccc3c2)CCC(=O)O1 (stereo unspecified) | inactive
83 | COc1ccc(S(=O)(=O)N2CCN(CCOc3ccccc3Cl)CC2)cc1OC | inactive
84 | CCCCN1C(=O)/C(=C/C=C2\Oc3ccccc3N2CC)SC1=S | inactive
85 | COc1cc(/C=C2\SC(=S)N(NC(=O)c3ccncc3)C2=O)ccc1O | inactive
86 | O=C(CCNS(=O)(=O)c1cccc(C(F)(F)F)c1)NC1CC1 | inactive
87 | Clc1ccc(CSc2nncn2-c2ccc3c(c2)OCCO3)cc1 | inactive
88 | O=S(=O)(c1ccc(F)cc1)N1CC[C@@H]2[C@@H](CO)Nc3ccc(-c4ccc(F)cc4)cc3[C@@H]21 | inactive
89 | COc1ccc(S(=O)(=O)N2CC[C@@H]3[C@@H](CO)Nc4ccc(-c5ccc(C#N)cc5)cc4[C@@H]32)cc1 | inactive
90 | COc1ccc(S(=O)(=O)N2CC[C@@H]3[C@@H](CO)Nc4ccc(C5=CCCCC5)cc4[C@@H]32)cc1 | inactive
91 | O=C(c1cccnc1)N1CC[C@@H]2[C@H](CO)Nc3ccc(C4=CCCCC4)cc3[C@@H]21 | inactive
92 | Cc1ccc(S(=O)(=O)N2CCN(C(=O)CN(Cc3ccco3)Cc3cccs3)CC2)cc1 | inactive
93 | CCN(C(=O)COC(=O)c1cccc2ccccc12)c1c(N)n(Cc2ccccc2)c(=O)[nH]c1=O | inactive
94 | O=C(Nc1ccc(F)cc1)C1CCN(C(=O)c2ccc(F)cc2)CC1 | inactive
95 | COc1cccc(-c2nnc(SCC(=O)NC3CCS(=O)(=O)C3)n2C)c1 (stereo unspecified) | inactive
96 | O=C(NCc1ccccn1)c1n[nH]c(=O)c2ccccc12 | inactive
